COUP-TFII inh: NR2F2 (human) inhibition, primary screen. HEK293T NGFI-A luciferase reporter, luminescence. P24468. inhibition, % at 8.6 µM. 370,000 compounds, 0.7% hits;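 active = inhibition above a per-plate cutoff, mean inhibition of test wells between control levels plus 3 SD, cut at about 38% in these data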;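 note: cells cotransfected with COUP-TFII expression vector driving the NGFI-A reporter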
Target sequence (P24468 whole entry, looked up): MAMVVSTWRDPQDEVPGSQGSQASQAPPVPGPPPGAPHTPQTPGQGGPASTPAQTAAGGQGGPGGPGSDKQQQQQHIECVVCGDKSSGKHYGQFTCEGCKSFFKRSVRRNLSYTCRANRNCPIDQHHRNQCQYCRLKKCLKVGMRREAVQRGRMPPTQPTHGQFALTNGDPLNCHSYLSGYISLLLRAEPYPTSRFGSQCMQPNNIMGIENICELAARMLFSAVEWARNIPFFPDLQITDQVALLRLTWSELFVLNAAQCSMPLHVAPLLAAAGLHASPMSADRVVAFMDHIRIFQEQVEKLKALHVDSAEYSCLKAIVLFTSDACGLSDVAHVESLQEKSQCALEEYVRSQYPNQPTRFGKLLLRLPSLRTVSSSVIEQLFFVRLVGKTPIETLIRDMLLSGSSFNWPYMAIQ
aDG glyco up: alpha-DG glycosylation activation; Pro5-aDG cells, alpha-DG glycosylation AlphaScreen (IIH6); 0% Pro5, 100% B10-LARGE cell signal; activation, % at 10 µM; 360,000 compounds, 0.22% hits; AID 624168;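 active = activation of at least 8% versus controls, or a plate z-score of at least 8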;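 note: Pro5 are CHO cells carrying HIG-tagged alpha-DG that lacks glycosylation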
Gli-Sufu block: Gli-Sufu pathway antagonism; AID 588413; Sufu-KO-LIGHT fibroblasts, Gli luciferase reporter luminescence; 340,000 compounds, 0.74% hits; inhibition, % at 5 µM;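 active = inhibition above about 55%, limit read from the data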
Env fusion inh: HIV envelope-mediated fusion inhibition; inhibition, % at 12.3 µM; HeLa-JRFL Env/CEM21 cell fusion, luciferase; 360,000 compounds, 1.1% hits;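 active = mean replicate inhibition score of at least 50 and every replicate individually at or above 50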
GalR3 antagonist: blocks the human galanin receptor 3. O60755. HEK293 GalR3-CNG cAMP membrane potential fluorescence; galR3 body fused to GalR1 C-terminus. inhibition, % at 3 µM. 360,000 compounds, 0.44% hits;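 active = inhibition above the screen-wide average plus 3 SD, cut at about 13% in these data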;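 note: forskolin and galanin both at EC90 stimulate the cells; cAMP rise reported by CNG channel membrane potential dye signal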
Target sequence (O60755 1-299 limits assumed): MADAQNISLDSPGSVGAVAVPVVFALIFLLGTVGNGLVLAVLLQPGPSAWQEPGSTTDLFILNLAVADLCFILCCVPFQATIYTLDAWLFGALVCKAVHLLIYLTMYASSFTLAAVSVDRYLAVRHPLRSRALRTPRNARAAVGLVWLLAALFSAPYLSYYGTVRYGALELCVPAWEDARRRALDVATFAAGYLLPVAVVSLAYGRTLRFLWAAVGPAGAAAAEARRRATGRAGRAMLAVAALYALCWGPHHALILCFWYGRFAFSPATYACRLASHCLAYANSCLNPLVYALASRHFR
aDG glyco conf: confirmation of alpha dystroglycan glycosylation activators | activation, % at 10 µM (by protocol) | Pro5-aDG cells, alpha-DG glycosylation, IIH6 AlphaLISA; scaled to LARGE-overexpressing B10 cells as 100% | 600 compounds, 17% hits | shares compounds with aDG glyco up | AID 651671;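 active = activation of at least 7% in one or more replicates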;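 note: cells exposed to compound for two days before detection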
Large screens that a line does not name were inactive (follow-up assays come after a bar, where shown). An excerpt weighted towards active compounds, which were near 2.1% of everything screened.

Cc1ccc(N(CC(=O)Nc2cc(C)cc(C)c2)S(=O)(=O)c2c(C)noc2C)cc1	aDG glyco up 7.6, Gli-Sufu block 67.5 | aDG glyco conf inactive
O=C(Cc1ccccn1)NCC[C@@H]1CC[C@H](NC(=O)CN2CCOCC2)[C@@H](CO)O1	none (no result: COUP-TFII inh, aDG glyco up, Gli-Sufu block, GalR3 antagonist)
CCc1c(C(=O)N/N=C/c2ccc(OCc3ccc(F)cc3)c(OC)c2)nnn1-c1nonc1N	aDG glyco up 3.5 | aDG glyco conf inactive
C[C@H](CO)N1C[C@H](C)[C@H](CN(C)Cc2ccccc2)Oc2cc(C#C[C@@H](C)O)ccc2S1(=O)=O	none (no result: COUP-TFII inh, aDG glyco up, Gli-Sufu block, GalR3 antagonist)
N#C/C(=C\c1cccc(Cl)c1)c1n[nH]c(Cn2cncn2)n1	aDG glyco up 2.9 (no result: Env fusion inh) | aDG glyco conf inactive
O=C(C[C@@H]1C=C[C@@H](NC(=O)c2cccc(F)c2)[C@H](CO)O1)NCc1ccccc1	none (no result: COUP-TFII inh, aDG glyco up, Gli-Sufu block, GalR3 antagonist)
C[C@@H]1CN([C@H](C)CO)C(=O)c2c(c3ccccc3n2C)-c2ccccc2CO[C@H]1CN(C)C(=O)N[C@H](C)c1ccccc1	none (no result: COUP-TFII inh, aDG glyco up, Gli-Sufu block, GalR3 antagonist)
C[C@@H]1CN([C@H](C)CO)C(=O)c2cc(Br)cnc2O[C@H]1CN(C)Cc1ccncc1	none (no result: COUP-TFII inh, aDG glyco up, Gli-Sufu block, GalR3 antagonist)
Cn1cnc([N+](=O)[O-])c1Oc1ccc2ccccc2c1	aDG glyco up 4.7 | aDG glyco conf inactive
CCCNS(=O)(=O)c1ccc(OCC(=O)NCCC2=CCCCC2)cc1	aDG glyco up 9.1 (no result: Env fusion inh) | aDG glyco conf inactive
c1ccc(CN2CCC(Nc3nc(-c4ccccc4)nc4ccccc34)CC2)cc1	none (no result: Env fusion inh)
C[C@H]1CN([C@@H](C)CO)C(=O)c2cc(NS(=O)(=O)c3ccccc3)ccc2O[C@H]1CN(C)Cc1ccc(C(=O)O)cc1	none (no result: COUP-TFII inh, aDG glyco up, Gli-Sufu block, GalR3 antagonist)
CCCNC(=O)c1c(C)cc(=O)oc1C	none
Cn1c(CSCc2ccccc2Cl)n[nH]c1=S	none
COc1ccccc1NS(=O)(=O)c1ccc(C(=O)NCCCN2CCOCC2)cc1	aDG glyco up 5.0 (no result: Env fusion inh) | aDG glyco conf inactive
Cc1noc(C)c1S(=O)(=O)Nc1ccc2c(c1)CC(=O)N([C@H](C)CO)C[C@@H](C)[C@H](CN(C)Cc1ccc(C(=O)O)cc1)O2	none (no result: COUP-TFII inh, aDG glyco up, Gli-Sufu block, GalR3 antagonist)
Cn1c(SCC(=O)Nc2ccc(NC(=O)c3cccc(F)c3)cc2)nnc1-c1ccncc1	aDG glyco up 1.8 | aDG glyco conf inactive
CCCC[C@@H]1CNC(=S)N1CC1CCCCC1	none
CCOc1ccc(NC(=O)c2ccc(F)c(S(=O)(=O)N3CCN(c4ccccn4)CC3)c2)cc1	aDG glyco up 5.0, Env fusion inh 56.7 | aDG glyco conf 2.1
COc1ccc(CC(=O)N/N=C/c2cccnc2)cc1OC	aDG glyco up 6.5 | aDG glyco conf inactive
Cc1cc(C)n(-c2nc(NCCCN(C)C)c3c4c(sc3n2)CCCC4)n1	aDG glyco up 2.7 | aDG glyco conf 11.3
Cc1cc(-c2ccc([N+](=O)[O-])cc2)nc2ccccc12	none
CCOc1ccc(N=Cc2ccc([N+](=O)[O-])cc2)c(O)c1	aDG glyco up 5.9 (no result: Gli-Sufu block) | aDG glyco conf inactive
Cc1nc(SCC(=O)Nc2cc(C(N)=O)cc(C(N)=O)c2)c2c(C)c(C)sc2n1	aDG glyco up 9.0 | aDG glyco conf 13.2
COc1ccc(-c2cn3c(C)c(C(=O)N4CCN(c5ccc(F)cc5)CC4)sc3n2)cc1	none (no result: GalR3 antagonist)
Clc1ccccc1Nc1nc(NCc2ccccc2)nc2ccsc12	aDG glyco up 6.4 (no result: Gli-Sufu block) | aDG glyco conf inactive
CN1C(=O)c2cccc(NCCCN3C(=O)c4ccccc4C3=O)c2C1=O	none (no result: Env fusion inh)
O=S(=O)(Nc1ccccc1)c1ccc(-c2cnc(C3CC3)o2)cc1	none
COCCNC(=O)C[C@@H]1CC[C@H]2[C@@H](COC[C@H](O)CN2C(=O)Nc2ccc3c(c2)OCO3)O1	none (no result: COUP-TFII inh, aDG glyco up, Gli-Sufu block, GalR3 antagonist)
CC(C)(C)n1nnnc1C(c1cccs1)N(Cc1cccnc1)Cc1ccccc1Cl (configuration not stated)	none
CN1C(=O)c2cccc(NCCCCCCN3C(=O)c4ccccc4C3=O)c2C1=O	aDG glyco up 4.5 (no result: Env fusion inh) | aDG glyco conf inactive
O=C1/C(=C\c2ccccc2)SC(=S)N1CCC(=O)N1CCCCC1CCO (configuration not stated)	none
Cc1cc(C)n(-c2nc(NCCC(C)C)c3c4c(sc3n2)COC(C)(C)C4)n1	aDG glyco up 4.8 | aDG glyco conf inactive
C=CCNC(=S)N/N=C(\C)c1ccc(OC)cc1	aDG glyco up 11.6 | aDG glyco conf inactive
Cc1cccn2c(=O)c(C(=O)NC3CC(C)CC(C)(C)C3)c(O)nc12 (configuration not stated)	aDG glyco up 3.6 (no result: Env fusion inh) | aDG glyco conf inactive
O=C(COc1ccccc1)Nc1nc(-c2ccc(S(=O)(=O)N3CCOCC3)cc2)cs1	none (no result: Env fusion inh)
Cc1c(C)n(C)c2ccc(C(=O)NCCN3CCOCC3)cc12	none
Cc1cc(C)n(-c2nc(SCCN3CCOCC3)c3c4c(sc3n2)CCCC4)n1	aDG glyco up 2.6 | aDG glyco conf inactive
CCCCCOc1ccc(NC(=O)C(=O)NCC2CCCN2CC)cc1 (configuration not stated)	aDG glyco up 10.6 | aDG glyco conf 15.1
Cc1sc2nc(CSc3ccccc3)nc(NCCN(C)C)c2c1C	none
c1ccc2c3c([nH]c2c1)C1(CCCCC1)NCC3	none (no result: Env fusion inh)
CN(c1ccccc1)S(=O)(=O)c1ccc(C(=O)NCc2cccs2)cc1	aDG glyco up 2.5 | aDG glyco conf inactive
O=C(OCc1ccccc1)N1CCC2CC1c1cc(Cl)ccc12 (configuration not stated)	aDG glyco up 9.7 | aDG glyco conf inactive
O=[N+]([O-])c1cc(-c2nc(-c3ccncc3)no2)cc([N+](=O)[O-])c1	aDG glyco up 8.7 (no result: Env fusion inh) | aDG glyco conf inactive
Cc1cccc(NC(=O)C2CCN(S(=O)(=O)c3ccc4c(c3)OCCO4)CC2)n1	none (no result: Env fusion inh)
CCCCN(C)CCNC(=O)c1cc(-c2cccnc2)nc2ccc(S(=O)(=O)N3CCC(C)CC3)cc12	aDG glyco up 5.4 | aDG glyco conf 4.2
COCCN1CCC(CNCc2cn(-c3cc(C)ccc3C)nc2-c2ccccc2)C1 (configuration not stated)	aDG glyco up 7.8 | aDG glyco conf 8.6
CCC(=O)N1C[C@@H](C)[C@@H](OC)CN(C)C(=O)c2ccc(NC(=O)NC(C)C)cc2OC[C@@H]1C	none (no result: COUP-TFII inh, aDG glyco up, Gli-Sufu block, GalR3 antagonist)
COCCCNC(=O)c1cccc2c(-c3ccc(OC)cc3C)coc12	none (no result: Gli-Sufu block, Env fusion inh)
C[C@H]1CN([C@@H](C)CO)C(=O)c2cc(NC(=O)Nc3ccc(C(F)(F)F)cc3)ccc2O[C@@H]1CN(C)Cc1ccc2c(c1)OCO2	none (no result: COUP-TFII inh, aDG glyco up, Gli-Sufu block, GalR3 antagonist)

Screens deposited in PubChem BioAssay by several laboratories.
